Assay results from PubChem BioAssay AID2263 (National Center for Advancing Translational Sciences (NCATS), 2010).
Some of the results follow. Results filed as inconclusive are left out. Values without a mark were called inactive. Calls follow the shape of the dose curve; as a rule, active = well fitted inhibition curve with a large enough effect; inconclusive = small, poorly fitted or top-dose-only effect, or effect the other way; inactive = flat fitted curve, though single readings scatter.

molecular target: Pyruvate kinase PKM (Homo sapiens) (UniProt P14618); assay: Confirmation Concentration-Response Assay for Inhibitors of Human Muscle isoform 2 Pyruvate Kinase; conditions: purified hPK-M2, Kinase-Glo ATP luminescence, 1 h; series mostly up to 57.5 µM; activity change, negative = inhibition: at the top concentration
Description: NIH Chemical Genomics Center [NCGC] Matthew G. Vander Heiden, M.D., Ph.D. [Harvard Medical School, 77 Avenue Louis Pasteur, Boston, MA 02115] MLPCN Grant: 1 R03 MH085679-01 NCGC Assay Overview: Human pyruvate kinase muscle 2 (hPK-M2) enzyme was supplied as a highly purified (>95% pure) preparation from Harvard Medical School and assayed for its ability to generate ATP from ADP using phosphoenolpyruvate (PEP) as a substrate. ATP generation was detected in a coupled reaction by luciferase-mediated luminescence, an ATP-dependent process. Pyruvate kinase substrates, PEP and ADP, were present in the assay at Km and approximately 10-fold below Km respectively. The enzyme was assayed at an intermediate level of activity to screen for both inhibitors and activators.
NCGC Assay Protocol Summary: Three uL of substrate mix (at r.t.) in assay buffer (50 mM Imidazole pH7.2, 50 mM KCl, 7 mM MgCl2, 0.01% Tween 20, 0.05% BSA) was dispensed into white solid bottom 1,536 well microtiter plates so that the final concentrations of substrates in the assay were 0.1 mM ADP and 0.5 mM PEP. 23 nL of compound were delivered by a pin tool and 1 uL of enzyme mix in assay buffer (4 degree Celsius) was added. […] Two uL of detection mix (Kinase-Glo, Promega; at 4 degree Celsius protected from light) was added and luminescence read by a ViewLux (Perkin Elmer) at 5 second exposure/plate. […]

Chain of Pyruvate kinase PKM (Homo sapiens) (P14618 whole entry, looked up, canonical isoform): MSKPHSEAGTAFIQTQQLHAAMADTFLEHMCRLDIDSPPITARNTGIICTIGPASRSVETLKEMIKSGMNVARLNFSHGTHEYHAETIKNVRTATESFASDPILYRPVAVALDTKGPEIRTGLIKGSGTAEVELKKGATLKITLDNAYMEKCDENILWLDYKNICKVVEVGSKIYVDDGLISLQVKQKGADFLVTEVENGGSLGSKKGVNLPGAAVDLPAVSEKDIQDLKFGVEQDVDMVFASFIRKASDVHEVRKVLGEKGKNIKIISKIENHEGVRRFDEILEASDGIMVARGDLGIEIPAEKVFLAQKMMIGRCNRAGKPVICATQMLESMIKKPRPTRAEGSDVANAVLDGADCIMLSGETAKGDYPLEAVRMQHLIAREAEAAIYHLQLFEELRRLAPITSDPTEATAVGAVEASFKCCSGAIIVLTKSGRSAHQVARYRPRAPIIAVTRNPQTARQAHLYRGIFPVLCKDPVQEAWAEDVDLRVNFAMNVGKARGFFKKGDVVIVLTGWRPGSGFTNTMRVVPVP

| SMILES | activity change, negative = inhibition [%] |
| --- | --- |
| Cc1ccc(-c2nc3ccccn3c2Nc2ccc(F)cc2)o1 | 14 |
